Measurements: PubChem BioAssay (Tox21)
Where “and” joins values, the source holds several entries; their conditions need not be identical. Equal values may be shown once. Results filed as inconclusive are left out. Calls of active or inactive are those of the source. Unless noted, calls follow the shape of the dose curve; as a rule, active = well fitted curve in the direction sought with a large enough effect in the repeat runs; inconclusive = weak or mixed curves; inactive = no such curve, though single readings can be large; an effect the other way counts as inactive or inconclusive.

Assays:
[1] = A CellTox Green Cytotoxicity Assay to monitor cytotoxicity in HepG2 cells - 0 hour (AID 1224882); also: nearly all actives have a fitted effect of over 35% in size
Procedure, shortened: (§1)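 Read-out is fluorescence of a cyanine dye excluded from live cells that stains DNA of dead HepG2 cells, with signal proportional to cytotoxicity. Plates were read at 0, 8, 16, 24, 32 and 40 h after compound addition.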

[2] = A CellTox Green Cytotoxicity Assay to monitor cytotoxicity in HepG2 cells - 32 hour (AID 1224883); also: nearly all actives have a fitted effect of over 50% in size; also: potency is read from the fitted curve at half-maximal effect
Procedure, shortened: as §1

[3] = A CellTox Green Cytotoxicity Assay to monitor cytotoxicity in HEK293 cells - 8 hour (AID 1224884); also: nearly all actives have a fitted effect of over 35% in size; also: potency is read from the fitted curve at half-maximal effect
Procedure, shortened: (§2)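 Nonlytic real-time cytotoxicity: HEK293 + CellTox Green reagent plated, 5 h preincubation, pintool compound addition (23 nL in DMSO), 37 C for 40 h, fluorescence measured at successive time points.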

[4] = qHTS RealTime-Glo MT Cell Viability Assay in HEK293 cells - 24 hour (AID 1224886); also: nearly all actives have a fitted effect of over 50% in size; also: potency is read from the fitted curve at half-maximal effect
Procedure, shortened: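 HEK293 cells seeded with NanoLuc/prosubstrate reagent, rested 5 h at 37 C, then dosed and kept at 37 C up to 40 h. Nonlytic real-time luminescence from viable cells read at 0, 8, 16, 24, 32 and 40 h.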

[5] = A CellTox Green Cytotoxicity Assay to monitor cytotoxicity in HEK293 cells - 16 hour (AID 1224888); also: nearly all actives have a fitted effect of over 35% in size; also: potency is read from the fitted curve at half-maximal effect
Procedure, shortened: as §2

[6] = qHTS RealTime-Glo MT Cell Viability Assay in HepG2 cells - 0 hour (AID 1224889); also: nearly all actives have a fitted effect of over 50% in size
Procedure, shortened: (§3)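 HepG2 cells (600/well) were dispensed with RealTime-Glo reagents, incubated 5 h at 37 °C, then treated with compounds in DMSO for up to 40 h. Nonlytic NanoLuc luminescence reflecting viable cells was read at each stated time point.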

[7] = A CellTox Green Cytotoxicity Assay to monitor cytotoxicity in HepG2 cells - 8 hour (AID 1224890); also: nearly all actives have a fitted effect of over 45% in size; also: potency is read from the fitted curve at half-maximal effect
Procedure, shortened: as §1

[8] = qHTS assay to identify small molecule antagonists of the estrogen receptor alpha (ER-alpha) signaling pathway using the BG1 cell line in the presence of 0.1 nM 17-beta-estradiol - cell viability counter screen (AID 1259241); also: nearly all actives have a fitted effect of over 40% in size; also: potency is read from the fitted curve at half-maximal effect
Procedure, shortened: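 Estradiol-stimulated (0.1 nM) VM7Luc4E2 cells exposed to compounds 22 hr; viability measured by fluorescence of cleaved CellTiter-Fluor substrate after 30 min.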

[9] = molecular target: Androgen receptor (Homo sapiens) (UniProt P10275); experiment: qHTS assay to identify small molecule antagonists of the androgen receptor (AR) signaling pathway using the MDA cell line in the presence of 0.5 nM R1881 (AID 1259243); also: nearly all actives have a fitted effect of over 50% in size; also: potency is read from the fitted curve at half-maximal effect
Procedure, shortened: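 Luciferase luminescence is the read-out: compounds are tested for suppressing 0.5 nM R1881-driven MMTV reporter activity in MDA-kb2 cells after 16 hr at 37C.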

[10] = molecular target: Estrogen receptor (Homo sapiens) (UniProt P03372); experiment: qHTS assay to identify small molecule antagonists of the estrogen receptor alpha (ER-alpha) signaling pathway using the BG1 cell line in the presence of 0.1 nM 17-beta-estradiol (AID 1259244); also: nearly all actives have a fitted effect of over 50% in size; also: potency is read from the fitted curve at half-maximal effect
Procedure, shortened: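 Cells: VM7Luc4E2, endogenous ER-alpha, 4x ERE-luc stable. Pre-culture 5 d, phenol red-free, charcoal-stripped FBS. Plated 24 h, compound + E2 0.1 nM final, 22 h 37C/5% CO2. Readout ONE-Glo luminescence.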

[11] = qHTS assay to identify small molecule HDAC inhibitors - cell viability counter screen (AID 1259365)
Procedure, shortened: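 After overnight seeding at 1,500 cells per well, wild-type HCT-116 cultures took up compounds in DMSO for 2hr at 37 C. Viable cell content came from luminescence with CellTiter-Glo.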

[12] = qHTS assay to identify small molecule agonists of the sonic hedgehog signaling (Shh) pathway - cell viability counter screen (AID 1259366); also: nearly all actives have a fitted effect of over 50% in size; also: potency is read from the fitted curve at half-maximal effect
Procedure, shortened: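 Same-well cytotoxicity read. Gli1-Luc reporter 3T3 cells; compounds 24hr, 37C/5% CO2; CellTiter-Fluor fluorescence.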

[13] = qHTS assay to identify small molecule antagonists of the sonic hedgehog signaling (Shh) pathway - cell viability counter screen (AID 1259367); also: nearly all actives have a fitted effect of over 55% in size; also: potency is read from the fitted curve at half-maximal effect
Procedure, shortened: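 Seed 3T3 Gli1-Luc cells at 2,000 per well; incubate 4 hr; add compound in DMSO, then conditioned medium; incubate at 37C with 5% CO2; add CellTiter-Fluor after 23 hr; read fluorescence 1 hr later.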

[14] = qHTS assay to identify small molecule agonists of the sonic hedgehog signaling (Shh) pathway (AID 1259368; calls by dose curve;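 also: NIH/3T3-derived 3T3Gli1-Luc cells carrying a stable Gli1-driven firefly luciferase reporter; series mostly up to about 92 µM; nearly all actives have a fitted effect of over 15% in size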)
Procedure, shortened: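 3T3Gli1-Luc (NIH/3T3 clone, stable Gli1-Luc); 4 hr pre-incubation, then cpd in DMSO 24 hr, 37 C/5% CO2; luciferase reagent 30 min RT; luminescence.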

[15] = qHTS assay to identify small molecule antagonists of the sonic hedgehog signaling (Shh) pathway (AID 1259369; calls by dose curve; also: nearly all actives have a fitted effect of over 45% in size; also: potency is read from the fitted curve at half-maximal effect)
Procedure, shortened: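 3T3Gli1-Luc, conditioned-medium-stimulated, 24hr cpd, 37C/5% CO2; Gli1-driven firefly Luc luminescence after 30min RT with luciferase reagent. Cells plated 4hr before cpd.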

[16] = qHTS RealTime-Glo MT Cell Viability Assay in HEK293 cells - 8 hour (AID 1224887); also: nearly all actives have a fitted effect of over 50% in size; also: potency is read from the fitted curve at half-maximal effect
Procedure, shortened: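 Cells were seeded together with NanoLuc luciferase and a prosubstrate that viable cells reduce to a luciferase substrate. After a 5 h incubation at 37 C/5% CO2, compounds were added and luminescence was measured repeatedly during 40 h of treatment.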

[17] = qHTS assay to identify small molecule antagonists of the androgen receptor (AR) signaling pathway using the MDA cell line in the presence of 0.5 nM R1881 - cell viability counter screen (AID 1259242); also: nearly all actives have a fitted effect of over 45% in size; also: potency is read from the fitted curve at half-maximal effect
Procedure, shortened: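 Counter screen for cytotoxicity run in the same wells as the AR antagonist reporter screen: MDA-kb2 cells were treated 16 hr with test compounds and 0.5 nM R1881, then live-cell protease activity was measured by fluorescence.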

[18] = qHTS assay to identify small molecule HDAC inhibitors (AID 1259364); also: top concentration of the series differs between compounds; nearly all actives have a fitted effect of over 45% in size
Procedure, shortened: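 Luminescence from a cell-permeant luminogenic class I/II HDAC substrate reports endogenous deacetylase activity in intact HCT-116 cells treated with compounds for 2 h.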

[19] = qHTS RealTime-Glo MT Cell Viability Assay in HepG2 cells - 16 hour (AID 1224885); also: nearly all actives have a fitted effect of over 50% in size
Procedure, shortened: as §3

[20] = qHTS assay to identify small molecule phospholipidosis (PLD) inducers (AID 1259344; active = well fitted curve in the direction sought with a large enough effect; an effect the other way counts as inactive or inconclusive)
Procedure, shortened: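 Quantitative HTS in HepG2: compound plus LipidTOX Red dye for 24 h, paraformaldehyde fixation with Hoechst 33342, widefield high-content imaging; amiodarone as positive and DMSO as negative control.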
% is scaled to controls: 0 for no effect and ±100 for the full control effect.

Androgen receptor (Homo sapiens), sequence (P10275 whole entry, looked up): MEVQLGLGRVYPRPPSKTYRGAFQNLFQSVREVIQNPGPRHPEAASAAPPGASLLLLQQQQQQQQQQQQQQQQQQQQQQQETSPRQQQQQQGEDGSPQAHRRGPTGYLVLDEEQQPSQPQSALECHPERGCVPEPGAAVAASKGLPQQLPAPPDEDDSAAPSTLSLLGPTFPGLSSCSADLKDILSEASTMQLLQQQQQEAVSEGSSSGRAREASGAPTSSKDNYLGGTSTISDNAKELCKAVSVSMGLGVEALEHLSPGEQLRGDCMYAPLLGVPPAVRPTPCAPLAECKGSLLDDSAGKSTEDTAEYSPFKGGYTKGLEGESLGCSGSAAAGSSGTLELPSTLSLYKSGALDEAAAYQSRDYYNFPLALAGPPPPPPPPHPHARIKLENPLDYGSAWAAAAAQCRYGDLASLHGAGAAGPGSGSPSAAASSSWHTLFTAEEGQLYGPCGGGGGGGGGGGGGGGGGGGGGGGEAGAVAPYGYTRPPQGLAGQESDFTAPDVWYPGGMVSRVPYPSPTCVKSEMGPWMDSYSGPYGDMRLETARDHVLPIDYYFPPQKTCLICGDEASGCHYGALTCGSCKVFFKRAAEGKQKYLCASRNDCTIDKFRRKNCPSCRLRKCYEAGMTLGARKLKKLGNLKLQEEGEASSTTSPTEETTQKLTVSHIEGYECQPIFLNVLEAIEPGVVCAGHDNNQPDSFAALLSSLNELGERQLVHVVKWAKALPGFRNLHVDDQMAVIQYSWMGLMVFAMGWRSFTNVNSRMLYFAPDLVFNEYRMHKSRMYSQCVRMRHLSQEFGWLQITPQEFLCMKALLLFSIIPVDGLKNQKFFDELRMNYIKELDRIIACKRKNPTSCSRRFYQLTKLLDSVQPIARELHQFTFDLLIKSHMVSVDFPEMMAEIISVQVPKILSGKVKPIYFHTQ
Estrogen receptor (Homo sapiens), sequence (P03372 whole entry, looked up): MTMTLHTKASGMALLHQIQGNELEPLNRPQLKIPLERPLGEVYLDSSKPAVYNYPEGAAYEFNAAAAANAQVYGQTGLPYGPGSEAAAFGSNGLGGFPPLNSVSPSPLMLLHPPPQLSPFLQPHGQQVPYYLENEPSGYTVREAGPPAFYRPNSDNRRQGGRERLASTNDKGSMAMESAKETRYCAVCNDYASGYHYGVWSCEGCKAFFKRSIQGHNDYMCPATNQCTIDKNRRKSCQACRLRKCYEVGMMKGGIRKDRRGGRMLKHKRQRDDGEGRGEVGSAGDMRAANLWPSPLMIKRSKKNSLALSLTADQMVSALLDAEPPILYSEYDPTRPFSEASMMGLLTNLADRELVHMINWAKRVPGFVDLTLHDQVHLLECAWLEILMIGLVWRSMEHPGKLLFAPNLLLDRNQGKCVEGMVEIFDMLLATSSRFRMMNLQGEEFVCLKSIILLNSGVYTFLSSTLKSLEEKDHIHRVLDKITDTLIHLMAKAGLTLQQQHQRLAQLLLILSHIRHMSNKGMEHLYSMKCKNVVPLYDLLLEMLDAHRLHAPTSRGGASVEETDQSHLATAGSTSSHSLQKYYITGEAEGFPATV

COc1cccc2c1C(=O)c1c(O)c3c(c(O)c1C2=O)C[C@@](O)(C(=O)CO)CC3OC1CC(N2CCOC(OC)C2)C(O)C(C)O1 (some centres undefined)
inactive: Potency [1] | Potency [3] | Potency [5] | Potency [6] | Potency [11] | Potency [14]
active: Potency [2] 42.5 nM | Potency [4] 0.0535 µM | Potency [7] 21.3 µM | Potency [8] 13.3 µM | Potency [9] 0.119 µM | Potency [10] 0.15 µM | Potency [12] 237 nM | Potency [13] 0.168 µM | Potency [15] 6.7 nM

CCCCCCCCCCCCCCCC[n+]1ccccc1
inactive: Potency [1] | Potency [6] | Potency [18] | Potency [11] | Potency [14]
active: Potency [2] 15.5 µM [middle of 4 runs] | Potency [3] 49 µM [middle of 4 runs] | Potency [4] 9.52 µM [middle of 4 runs] | Potency [16] 45.7 µM and 54.9 µM and 54.2 µM | Potency [5] 49 µM [middle of 4 runs] | Potency [7] 49 µM and 48.3 µM and 16.9 µM | Potency [17] 32 µM and 24.3 µM and 26.9 µM | Potency [12] 60.3 µM [middle of 4 runs] | Potency [15] 508 nM and 30.6 nM and 21.4 nM

CCC(C)c1cc(C(C)(C)C)cc(-n2nc3ccccc3n2)c1O (centres undefined)
inactive: Potency [1] | Potency [2] | Potency [3] | Potency [4] | Potency [16] | Potency [5] | Potency [6] | Potency [7] | Potency [8] | Potency [17] | Potency [9] | Potency [18] | Potency [11] | Potency [14] | Potency [15]

COP(N)(=S)OC
inactive: Potency [1] | Potency [2] | Potency [3] | Potency [4] | Potency [16] | Potency [5] | Potency [6] | Potency [7] | Potency [8] | Potency [17] | Potency [9] | Potency [10] | Potency [18] | Potency [11] | Potency [12] | Potency [13] | Potency [14] | Potency [15]

C[C@]12Cc3nonc3C[C@@H]1CC[C@@H]1[C@@H]2CC[C@@]2(C)[C@H]1CC[C@]2(C)O
active: Potency [4] 19 µM | Potency [9] 21.1 µM
inactive: Potency [1] | Potency [2] | Potency [3] | Potency [5] | Potency [6] | Potency [7] | Potency [8] | Potency [17] | Potency [18] | Potency [11] | Potency [13] | Potency [14]

C[C@@H]1O[C@@H](O[C@@H]2C=C3CC[C@@H]4[C@H](CC[C@]5(C)[C@@H](c6ccc(=O)oc6)CC[C@]45O)[C@@]3(C)CC2)[C@H](O)[C@H](O)[C@H]1O
active: Potency [4] 0.0301 µM
inactive: Potency [1] | Potency [2] | Potency [3] | Potency [16] | Potency [5] | Potency [6] | Potency [7] | Potency [8] | Potency [17] | Potency [9] | Potency [18] | Potency [11] | Potency [13]

CCCCCCCCCCCCCN1CC(C)OC(C)C1 (centres undefined)
inactive: Potency [1] | Potency [2] | Potency [3] | Potency [4] | Potency [16] | Potency [5] | Potency [6] | Potency [7] | Potency [8] | Potency [17] | Potency [10] | Potency [18] | Potency [11] | Potency [13] | Potency [14] | Potency [15]

CC(Cl)CN(C)C (centres undefined)
inactive: Potency [1] | Potency [2] | Potency [19] | Potency [6] | Potency [7] | Potency [8] | Potency [17] | Potency [9] | Potency [10] | Potency [18] | Potency [11] | Potency [12] | Potency [13] | Potency [14]

CC(=O)O[C@H]1CC[C@@]2(C)C(=CC[C@@H]3[C@@H]2CC[C@]2(C)C(=O)CC[C@@H]32)C1
active: Potency [4] 54.9 µM | Potency [9] 5.45 µM
inactive: Potency [1] | Potency [2] | Potency [19] | Potency [5] | Potency [6] | Potency [7] | Potency [8] | Potency [17] | Potency [10] | Potency [20] | Potency [18] | Potency [11] | Potency [13] | Potency [14]

Clc1ccc(CSC(Cn2ccnc2)c2ccc(Cl)cc2Cl)cc1 (centres undefined)
active: Potency [13] 26.6 µM
inactive: Potency [1] | Potency [2] | Potency [3] | Potency [5] | Potency [6] | Potency [8] | Potency [20] | Potency [18] | Potency [14] | Potency [15]

S=C(SSC(=S)N1CCCCC1)N1CCCCC1
active: Potency [2] 190 nM | Potency [4] 13.4 µM | Potency [12] 2660 nM | Potency [13] 5.96 µM
inactive: Potency [1] | Potency [3] | Potency [5] | Potency [6] | Potency [8] | PLD induction [20] -4.77% [at 0.0123 µM] | Potency [18] | Potency [11] | Potency [14]

CC(C)OC(=O)C(O)(c1ccc(Cl)cc1)c1ccc(Cl)cc1
inactive: Potency [1] | Potency [3] | Potency [6] | Potency [8] | Potency [17] | Potency [10] | Potency [18] | Potency [11] | Potency [12] | Potency [14]
active: Potency [2] 27500 nM | Potency [4] 21.9 µM | Potency [15] 54500 nM

C[C@@H]1O[C@@H](O[C@H]2C[C@@H](O)[C@]3(CO)[C@H]4[C@H](O)C[C@]5(C)[C@@H](C6=CC(=O)OC6)CC[C@]5(O)[C@@H]4CC[C@]3(O)C2)[C@H](O)[C@H](O)[C@H]1O
inactive: Potency [1] | Potency [2] | Potency [3] | Potency [5] | Potency [7] | Potency [8] | Potency [17] | Potency [9] | Potency [10] | Potency [20] | Potency [18] | Potency [11] | Potency [12] | Potency [13] | Potency [14] | Potency [15]
